This is a sample that favours compounds with a hit; in the whole collection about 4.3% have one here.
HIF-2a block – HIF-2a reporter inhibitors, primary screen, luminescence, 786-0 RCC cells | 786-0 RCC cells HIF-2a reporter, luciferase luminescence, overnight | inhibition, % at 18.8 µM | actives 0.72% (n = 360,000);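 active = inhibition of the luminescence signal of 40% or more relative to plate controls, in a single-dose primary screen at 18.75 µM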
KKLEB tox – cytotoxicity in KKLEB CF airway cells, primary screen, cytotoxicity control for CF NF-kB inhibitor project, cell-based, uHTS, fluorescence assay plates | KKLEB CF airway cells viability, ATPlite luminescence, overnight; active compounds read low; cells stimulated with P. aeruginosa culture filtrate | activity change (cytotoxicity), % at 5 µM | actives 0.36% (n = 360,000) | AID 602141, 2011;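 active = corrected activity change at or below -50% at 5 µM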
Peg3 promoter – Peg3 promoter-driven luciferase inhibitors, primary screen, cell-based, HeLa, luciferase luminescence; HeLa PEG-Prom luciferase reporter, overnight; inhibition, % at 20 µM; actives 1.7% (n = 360,000); AID 588405, 2011;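 active = inhibition of at least 50% at 20 µM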
TRPM1 prom inh – inhibitors of MITF-dependent TRPM1 promoter reporter, primary screen, cell-based, SK-MEL-5, single point, luciferase | SK-MEL-5 TRPM1 promoter luciferase, 24 h | inhibition, % at 12.5 µM | actives 0.83% (n = 330,000) | AID 488899, 2010;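 active = mean inhibition across replicates of 60% or more, whatever share of single replicates reaches that level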
CF NFkB inh – inhibitors of PAF-induced NF-kB signaling, primary screen, cell-based, GFP fluorescence, uHTS; actives 0.86% (n = 360,000); AID 588850, 2011; KKLEB NF-kB-GFP reporter, GFP fluorescence overnight; inhibition, % at 5 µM;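 active = at least 50% inhibition at 5 µM, scaled per plate between neutral and stimulator controls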;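 also: PAF is a Pseudomonas aeruginosa culture filtrate used as stimulus; plate controls were PAF-stimulated DMSO wells for no effect and unstimulated DMSO wells for full effect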
CHOP inhibitor – inhibitors of CHOP promoter induction, primary screen, cell-based, unfolded protein response, luciferase reporter; AID 2732, 2010; CHO-K1 CHOP-promoter luciferase, tunicamycin-induced, 15-18 h; actives 3.8% (n = 220,000); inhibition, % at 10 µM;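 active = compounds that reduced the stress-induced luciferase reporter signal by more than about 70% of percent inhibition, limit read from the data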;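 also: 0% = tunicamycin plus vehicle and 100% = wells without tunicamycin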
Numbers without * were called inactive; nt = not tested or not shown.

SMILES	HIF-2a block	KKLEB tox	Peg3 promoter	TRPM1 prom inh	CF NFkB inh	CHOP inhibitor
CCOC(=O)[C@]12CCCC=C1N(CCc1ccc(OC)c(OC)c1)C(=O)[C@H](CC(=O)NCc1ccc(C)o1)C2	6.2	nt	nt	nt	nt	nt
CC[C@H](C)[C@@H]1OC(=O)[C@@H](C)[C@@H](CC)NC(=O)[C@H](C)N(C)C(=O)C(C)(C)C(=O)C(C)NC(=O)[C@H](Cc2ccccc2)N(C)C(=O)[C@H](C(C)C)N(C)C(=O)CNC(=O)[C@H](CC(C)C)N(C)C(=O)CNC1=O (some centres not stated)	11.4	-96.6*	87.2*	nt	90.6*	nt
Cc1cccc(NC(=O)C2CCCN(c3ncnc4c3nc3n4CCCCC3)C2)n1 (configuration not stated)	14.1	-1.0	44.8	nt	-6.2	nt
N#CCSc1nc2c(cc1C#N)CCCC2	-61.7	0.0	-48.6	-15.1	3.5	-15.4
COc1ccc(NC(=O)c2cc3c(=O)n4ccccc4nc3n2C)cc1OC	-29.4	1.5	-48.1	-21.2	-5.5	77.9*
CC(=O)NNC(=S)NC(=O)c1ccc(C)cc1	20.4	7.9	2.9	7.5	5.3	80.0*
O=C(Oc1cccc2ccccc12)c1cc(Cl)nc2ccccc12	18.7	-3.1	-14.4	3.5	-8.3	25.4
O=C(NCCc1ccc(O)c(O)c1)C1COc2ccccc2O1 (configuration not stated)	9.6	-3.5	24.2	8.4	14.5	nt
O=C(N1CCN(c2ccccc2F)CC1)C12CC3CC(CC(C3)C1)C2	27.1	1.0	10.2	0.7	8.6	-20.8
CN(C)c1ccc(/C=C2\CCCCC2=O)cc1	-187.3	-0.7	-237.2	-38.2	9.6	-24.9
CCc1nc2ccccc2c(C(=O)OCC(=O)Nc2cccc(S(=O)(=O)N3CCOCC3)c2)c1C	11.3	1.2	76.8*	36.9	4.8	31.0
CCOc1ccc(-n2nnnc2-c2nc3ccccc3s2)cc1	-65.1	-70.4*	-73.6	19.4	70.1*	7.5
CC(C)=CCC/C(C)=C/CNC(=O)C[C@H]1C[C@H](C(=O)N(C(C)C)C(C)C)[C@@]2(C)c3[nH]c4ccc(Cl)cc4c3CCN2C1=O	-6.8	-4.4	13.9	11.0	18.7	nt
N#Cc1c(NCCN)nc(NCc2ccccc2)c2c1CCN(Cc1ccccc1)C2	22.3	-8.5	-6.9	-7.3	13.5	nt
Cc1cc(SCC(=O)N/N=C/c2ccc(O)cc2O)nc2ccccc12	13.6	-0.6	53.9*	35.7	1.3	nt
CCOc1ccc(C(=O)Nc2ccccc2N2CCN(C(=O)c3ccccc3)CC2)cc1[N+](=O)[O-]	17.8	-30.2	47.0	-18.6	28.6	nt
CCC(=O)n1nc(-c2ccccc2)nc1NCc1ccccc1	-105.3	-3.6	-133.9	-44.0	5.9	93.3*
Cc1csc(SC(C)c2nc3scc(-c4ccccc4)c3c(=O)[nH]2)n1 (configuration not stated)	14.0	-8.8	10.2	-1.3	2.2	42.6
O=C(/C=C/[C@H]1O[C@@H](n2cnc3c(NC(=O)c4ccccc4)ncnc32)[C@H](O)[C@@H]1O)NCCc1ccc(F)cc1	6.8	4.3	7.7	nt	-14.3	nt
CO[C@@]12[C@@H]3N[C@@H]3CN1C1=C(C(=O)C(N)=C(C)C1=O)[C@@H]2COC(N)=O	6.4	-13.4	59.9*	58.1	-21.7	nt
CCCNC(=O)c1nn2cc(Br)cnc2c1Br	4.0	4.6	5.1	-0.4	-12.6	27.2
CC1CC(C)CN(CCOc2cccc(Cl)c2Cl)C1 (configuration not stated)	12.9	-17.1	11.3	-8.9	8.5	73.1*
Cn1c2ccccc2c(=O)c2c(=O)n(-c3ccc(F)cc3)c(C3CCCCC3)nc21	9.7	3.9	4.7	-1.2	-4.1	nt
Cc1ccc2[nH]c(=O)c(CN(CCCN(C)C)C(=S)NCCc3ccccc3)cc2c1	2.2	1.3	56.2*	-0.4	3.0	16.4
Cn1nccc1C(=O)Nc1ccc(Cl)cc1	-166.0	0.4	-197.9	-60.9	-0.6	11.3
SMILES	HIF-2a block	KKLEB tox	Peg3 promoter	TRPM1 prom inh	CF NFkB inh	CHOP inhibitor
CC1(C(=O)N2CCCCC2)CCN1C(=O)Cc1ccc(-c2ccccc2)cc1 (configuration not stated)	-2.1	-15.4	-0.3	nt	4.6	nt
CCCSc1cc(NCCOC(=O)CCC)c([N+](=O)[O-])c2nonc12	13.7	-1.9	56.1*	-6.0	-5.9	68.0
O=c1[nH]c(=O)n(Cc2ccccc2)c2c1C(C(F)(F)F)(C(F)(F)F)N=C(c1ccco1)N2	9.4	-7.1	23.9	2.5	-3.0	15.9
CN(C)CCCN(C(=O)c1cc(-c2cccs2)nc2ccccc12)c1nc2ccc(F)cc2s1	-12.7	-33.8	111.6*	86.9*	43.2	nt
Cn1cc(Cl)cc(C(=O)Nc2ccccc2)c1=O	-245.3	-3.1	-196.4	-45.0	3.4	nt
C=CCNc1nc(NCc2ccc(N(C)C)cc2)c2sc(-c3ccccc3)cc2n1	-276.7	2.0	69.7*	nt	-27.8	nt
CCOC(=O)c1c(-c2cccs2)csc1NC(C)=O	7.2	-14.9	11.5	-4.0	0.7	38.8
Cc1onc(-c2ccccc2)c1C(=O)NNC(=S)NC(=O)c1ccc(Cl)cc1Cl	17.5	-8.4	8.7	-1.8	19.3	85.6*
Cc1ccccc1S(=O)(=O)N1[C@@H](c2ccc(Cl)cc2)C(C(=O)O)=CC[C@H]1c1ccc(Cl)cc1	7.8	-4.5	19.3	-1.8	15.8	nt
COc1ccc(Nc2nc(C(C)(C)C)nc3c2nnn3Cc2ccccc2Cl)cc1OC	3.2	-21.8	11.1	5.4	11.8	nt
Cn1c(=O)c2c(ncn2CC(=O)NC(C)(C)C)n(C)c1=O	6.9	13.1	0.3	12.3	-6.7	0.8
O=C1N2CCCc3cccc(c32)C12Nc1ccccc1S2 (configuration not stated)	0.8	13.1	27.8	11.2	-12.5	21.8
CCCC(C)(C)C(=O)N1CCC1(C)C(=O)Nc1cccc2ccccc12 (configuration not stated)	-0.3	-5.7	7.7	nt	21.0	nt
NC(c1csc(Nc2ncccn2)n1)C1CCCCC1 (configuration not stated)	-19.0	9.9	-6.7	nt	0.1	nt
Cc1cc(C)c(C)c(S(=O)(=O)N[C@@H](C)C(=O)OCC(N)=O)c1C	4.7	9.1	4.8	0.3	-11.4	-2.7
CC(=C/c1ccco1)/C=N/NC(=O)CSc1nnc(SCc2ccc(C)cc2)s1	20.1	-20.5	-68.5	9.4	22.0	80.3*
O=C(NNC(=O)c1cc(OCC(F)(F)F)ccc1OCC(F)(F)F)c1ccc(Cl)c(Cl)c1	2.4	-4.3	16.4	-15.9	-8.9	81.6*
COc1cccc(N(C(=O)c2snc(C(N)=O)c2N)C(C(=O)NCC2CCCO2)c2cccs2)c1 (configuration not stated)	-4.3	-10.1	-16.7	3.7	3.1	nt
COc1ccc(C2=NC(=O)/C(=C\c3cc(OC)c(OC)c(OC)c3)O2)cc1	6.7	-4.1	-3.6	-3.0	16.0	89.0*
c1ccc(-c2csc3ncnc(NCC4COc5ccccc5O4)c23)cc1 (configuration not stated)	7.3	-15.7	27.2	41.8	28.5	93.1*

Screens as filed in PubChem BioAssay.
